VDR inhibitor: vitamin D3 receptor (human) inhibition | P11473 | VDR-SRC2-3 peptide fluorescence polarization, 2 h | AID 504847 | Potency, µM, actives largely listed as inhibitors | hit rate 0.93% among 400,000
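FP read-out; VDR + SRC2-3 coactivator peptide; 23 nl compound by pintool; 2 h RT incubation; reagents held at 4 deg C, protected from light.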
12-LOX inh: inhibitors of human 12S-lipoxygenase ALOX12; hit rate 1.1% among 580,000; purified 12hLO, xylenol orange hydroperoxide absorbance; Potency, µM (doses to about 108 µM), actives largely listed as inhibitors
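Hydroperoxide product was detected by ferrous iron/xylenol orange as the 573 to 405 nm absorbance ratio. Arachidonic acid at 40 uM (final) was turned over for 30 min at room temperature by 150 nM human 12hLO, pH 7.0 Hepes buffer, after 15 min compound preincubation.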
Sfp PPTase inh: inhibitors of Bacillus subtilis Sfp phosphopantetheinyl transferase; Potency, µM, hits mostly inhibitors; hit rate 3.5% among 310,000; Q9F4F7; Biochemical Sfp PPTase activity, qHTS;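 further: the enzyme is Sfp with the accession as filed and its product quenches rhodamine fluorescence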
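Fluorescence-quenching assay: 15 nM Sfp-PPTase preincubated 15 min at room temperature with compound, then 5 uM rhodamine-CoA and 12.5 uM BHQ-2-labelled YbbR peptide added. Fluorescence (ex 525/em 598 nm) read at start and after 30 min; difference gives rate.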
PLK1 PBD inh: inhibitors of human PLK1 polo-box domain binding | hit rate 2.8% among 360,000 | AID 720504 | Potency, µM, usual class: inhibitors | Plk1 PBD binding of FITC phosphopeptide, fluorescence polarization | P53350; further: series mostly up to about 57 µM; nearly all actives have a fitted effect of over 65% in size
Target sequence (P53350 whole entry, looked up, the tested form may be a part): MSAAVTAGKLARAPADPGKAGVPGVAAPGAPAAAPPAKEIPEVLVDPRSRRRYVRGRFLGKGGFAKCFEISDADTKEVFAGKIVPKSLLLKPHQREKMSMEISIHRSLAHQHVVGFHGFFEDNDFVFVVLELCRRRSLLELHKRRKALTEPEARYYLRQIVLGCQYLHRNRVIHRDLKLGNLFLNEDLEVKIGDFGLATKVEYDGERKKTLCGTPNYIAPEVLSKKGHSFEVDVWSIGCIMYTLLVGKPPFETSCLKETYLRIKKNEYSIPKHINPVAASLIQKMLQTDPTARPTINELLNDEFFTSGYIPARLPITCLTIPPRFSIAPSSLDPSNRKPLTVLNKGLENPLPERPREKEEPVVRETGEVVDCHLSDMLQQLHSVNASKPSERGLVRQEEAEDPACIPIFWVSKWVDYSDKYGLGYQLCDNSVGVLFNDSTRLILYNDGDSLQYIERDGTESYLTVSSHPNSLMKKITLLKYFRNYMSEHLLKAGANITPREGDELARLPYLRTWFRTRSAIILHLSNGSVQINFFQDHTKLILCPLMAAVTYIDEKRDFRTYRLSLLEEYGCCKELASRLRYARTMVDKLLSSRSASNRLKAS
A number is an active result; n = inactive; u = inconclusive; x = no result shown; [ ] = remark or other dose. Compounds with a hit are over-represented: about 4.2% of the library has one in this group of screens. The call rests on the fitted dose curve; in most records, active means well fitted curve in the direction sought with a large enough effect; inconclusive means small, poorly fitted or top-dose-only effect, or another doubt; inactive means no such curve, though single readings can be large; an effect the other way counts as inactive or inconclusive.

SMILES | VDR inhibitor | 12-LOX inh | Sfp PPTase inh | PLK1 PBD inh
O=C(NC(=S)NCc1ccco1)c1ccc(Br)cc1 | n | 15.8µM | n | n
COc1ccc(CNC(=O)CCc2c(C)nc3c(c(C)nn3-c3ccccc3)c2C)cc1 | n | n | x | x
S=c1c2c(nc3nc[nH]n13)CCC2 | n | u | 14.1µM | n
O=C(NCCCN1CCCC1=O)c1c(OCC2CC2)cc(=O)n2c1CCOCC2 | x | n | x | x
CC(Nc1ncccc1[N+](=O)[O-])c1ccc(Cl)cc1Cl (configuration not stated) | x | n | x | x
CN1C(=O)c2cccc3c(N(C)C)ccc(c23)C1=O | n | n | n | n
Cc1nn(CC(=O)OCC(=O)Nc2c(C(C)C)cccc2C(C)C)c(C)c1[N+](=O)[O-] | n | n | n | 30µM
Cc1nn(-c2ccccc2[N+](=O)[O-])c(C)c1[C@@H]1C=C[C@@H](NCc2ccc(F)cc2)C1 | x | n | x | x
CCOC(=O)c1c(C)c(C(=O)NCc2ccco2)c(C)n1Cc1ccccc1 | u | u | n | 27µM
CCOC(=O)c1ccc(N2CCN(c3cc(C)ccc3C)CC2)c(N)c1 | n | n | u | n
CCOC(=O)c1ccc(NC(=O)CC2SC(=NC)N(C)C2=O)cc1 (configuration not stated) | n | n | n | n
CCOc1cc(/C=C2\C(=N)N3N=C(S(=O)(=O)CC)SC3=NC2=O)ccc1OC(=O)c1ccco1 | n | u | u | u
Cc1ccccc1CN1CC[C@H](c2nnc(-c3cncn3C)o2)C1 | x | n | x | x
Cc1ccc(S(=O)(=O)N2CCN(C(=O)c3c(-c4ccccc4)noc3C)CC2)cc1C | n | n | n | n
O=C(Cn1c(/C=C/c2ccccc2)nc2ccccc21)Nc1ccc(F)cc1 | u | n | n | 19µM
O=C(O)C1CCN(C(=O)CSc2nnc(-c3ccccc3)o2)CC1 | n | n | x | n
CCc1c(C)sc2nc3c(C(=O)N4CCOCC4)cc(C(=O)c4cc(F)ccc4O)cn3c(=O)c12 | n | n | u | n
C=CC1=C(C)C2=NC1=CC1=NC(=CC3=NC(=CC4=NC(=C2)C(C)=C4CCC(=O)O)C(CCC(=O)O)=C3C)C(C=C)=C1C.[Zn] | u | u | 4.47µM | x
O=C1c2ccccc2C(Nc2ccc(F)c(Cl)c2)N1Cc1ccco1 (configuration not stated) | 89µM | u | 32µM | n
O=C(Nc1ccccc1)c1ccc(C(=O)Nc2ccccc2)nc1 | n | n | n | 19µM
Cc1nc(CN2CCC(c3ccccc3)CC2)cc(=O)[nH]1 | u | n | n | 21.2µM
O=C(COc1ccc(Cl)cc1)Nc1cnn(Cc2c(Cl)cccc2Cl)c1 | 89.1µM | n | n | n
S=C(Nc1ccc2nc(-c3ccccn3)c(-c3ccccn3)nc2c1)N1CCCCCC1 | n | n | 39.8µM | u
CC(C)(CNC(=O)c1cccc(S(=O)(=O)Nc2ccc(SC(F)F)cc2)c1)N1CCOCC1 | n | n | x | 13.4µM
CCCCCCCCCCCCC[N+](C)(C)Cc1ccccc1 | n | x | n | x
SMILES | VDR inhibitor | 12-LOX inh | Sfp PPTase inh | PLK1 PBD inh
Cc1cccc(NC(=O)Cn2c(O)c(N=NC(N)=S)c3ccccc32)c1 | n | n | 40µM | u
COCCNc1nnnc2c1sc1nc(N3CCOCC3)c3c(c12)CC(C)(C)OC3 | n | n | n | n
Cc1ccc(C(=O)N/N=C/c2cccc(OC(=O)/C=C/c3ccco3)c2)cn1 | n | n | 32µM | 27µM
O=C1COc2ccc(OCc3ccccc3)nc2CN1Cc1ccc(F)cc1 | x | n | x | x
O=C(O)CN1C(=O)/C(=C\c2cc(Br)ccc2OCc2ccc(Cl)cc2)SC1=S | 40µM | 20µM | n | 8.4µM
CC1=C(C(=O)c2ccccc2)C(c2ccc(O)cc2)NC(=S)N1 (configuration not stated) | n | u | n | n
Cc1nc(C)c(/C(O)=C\c2nc3ccc([N+](=O)[O-])cc3oc2=O)o1 | n | n | 56.2µM | n
CC(C)N1CC(C(=O)Nc2ccc(C#N)cc2)CC1=O (configuration not stated) | u | n | n | n
CCCCNC(=S)NNC(=O)c1csc(CC)c1 | n | n | n | n
Oc1ccc(Nc2nc(-c3ccc4ccccc4c3)cs2)cc1 | x | 18µM | n | x
CC(=O)c1cccc(NC(=O)N2C3CCC2CC(NC(=O)C2CC2)C3)c1 (configuration not stated) | n | n | n | n
CCOC(=O)c1c(NC(=O)c2ccccc2C(=O)O)sc2c1CCCC2 | n | n | n | n
CCN(CC)CCn1c2c(c(SCC(=O)Nc3ccc4c(c3)OCO4)nc1=O)CCC2 | n | n | x | n
COc1cc(OC)c2c(-c3ccccc3)cc(=O)oc2c1C(CC(=O)N1CCCC1)c1ccc2c(c1)OCO2 (configuration not stated) | n | 50µM | n | n
FC(F)(F)c1cccc(NC(=S)NCc2ccc(Cl)cc2)c1 | n | n | n | n
O=C(O)c1cccc(-c2nc3ccccc3[nH]2)c1 | n | n | n | n
CCOc1ccc(OCC)c(NC(=O)C2CCN(S(=O)(=O)c3c(C)[nH]c(=O)[nH]c3=O)CC2)c1 | n | n | n | 16.8µM
COc1cc(/C=C(\C#N)C(=O)NCc2cccs2)ccc1O | n | n | n | n
CCOC(=O)C1CCCN(C(=O)CC(C)c2ccccc2)C1 (configuration not stated) | n | n | n | n
O=C(c1ccc(F)c(Cl)c1)N1CCC(Cc2nc(-c3cnccn3)no2)CC1 | x | n | x | x
CCOC(=O)CC(S(=O)(=O)c1ccccc1)S(=O)(=O)c1ccccc1 | x | n | x | 27µM
C[C@H]1CN(Cc2ccccc2)C(=O)[C@@H]1CC(=O)NCc1ccccc1 | n | n | n | n
O=C(NCc1ccccc1)c1cc(C2CCCN(C(=O)C3CCCCC3)C2)on1 (configuration not stated) | x | n | x | n
CC(C)NC(=O)COC(=O)c1cc(=O)c2ccccc2o1 | x | n | x | x
Cn1nc(C(=O)N2CCN(c3ccccc3F)CC2)c2c1-c1ccccc1SC2 | n | n | x | x
SMILES | VDR inhibitor | 12-LOX inh | Sfp PPTase inh | PLK1 PBD inh
COc1ccc(Nc2cc3c(cn2)CN(C)CCN3)cc1OC | x | n | x | x
O=C(Cc1ccsc1)NC1CCc2nnc(C3CC3)n2CC1 (configuration not stated) | x | n | x | x
Cc1ccc(-c2ccc(/C=C3\SC(N4CCOCC4)=NC3=O)o2)cc1 | n | 35.5µM | 39.8µM | n
CCN(CC)CCOC(=O)c1ccc(N/C=C(/C#N)c2nc(-c3ccc(OC)cc3)cs2)cc1 | n | u | 56µM | n
CC1=CC2=NC(=O)/C(=C\c3cccn3CCOc3ccccc3C)C(=N)N2O1 | n | n | n | 27µM
Cc1ccccc1NC(=O)C1C2/C=C\CCCCC21 (configuration not stated) | n | n | n | n
CCOC(=O)C1CCN(C(=O)C2(NC(=O)Nc3ccccc3Cl)CCCCC2)CC1 | n | n | n | n
COc1cc(/C=C2/C(=O)NN(c3cccc(C)c3)C2=O)cc([N+](=O)[O-])c1O | n | u | n | u
CCCn1c(N)c(N(CCOC)C(=O)c2cccnc2OCC)c(=O)[nH]c1=O | x | 15.8µM | x | x
Clc1cccc(Cc2c(-c3ccco3)nc3c4ccccc4ccn23)c1 | x | 10µM | x | n
CCCNC(=O)c1ccc2nc(-c3ccccc3)c(-c3ccccc3)nc2c1 | n | n | n | u
CCOc1ccc(NC(=O)Nc2cc(-c3ccccc3)sc2C(=O)OC)cc1 | n | n | n | n
Cc1sc2nc(C3CC3)nc(N3CCN(C(=O)c4ccc(Cl)cc4)CC3)c2c1C | n | 25.1µM | n | n
Cc1ccc(-c2cccc(NC(=O)C3C4C=CC(C4)C3C(=O)O)c2)o1 (configuration not stated) | n | n | 35µM | u
N#Cc1c(SCC(=O)Nc2cccc(C(F)(F)F)c2)sc2c(O)cc(=O)[nH]c12 | u | n | 40µM | 13µM

Source: PubChem
